# In PubChem BioAssay (EPA / NIEHS):
# “And” between values parts separate entries of the source, which are not always exact repeats. Equal entries are not always repeated. Records with an inconclusive call do not appear. The source made the active and inactive calls. How the source made its calls, unless noted: active means hit-call score of the fitted dose curve at least 0.9, where 1 is the maximum; inconclusive means response in the unintended direction; inactive means score below 0.9.
# Tests used:
# [1] = BSK_SAg_Proliferation: Cell Proliferation Assessment in the BioMAP Diversity Plus: SAg Assay (AID 2283095; active means hit-call score of the fitted dose curve at least 0.9, where 1 is the maximum; inactive means score below 0.9;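 further: relative cell number as total protein by SRB absorbance in sub-confluent culture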); conditions: primary human HUVEC with PBMC
# Method in brief: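 HUVEC/PBMC co-culture, 96-well. TCA-fixed (10%), 0.1% SRB stain, A560 at 96 h. Protein content used as viability readout; bidirectional fitting vs DMSO control.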
# [2] = BSK_SAg_SRB: Viability Assessment in the BioMAP Diversity Plus: SAg Assay (AID 2283096; active means hit-call score of the fitted dose curve at least 0.9, where 1 is the maximum; inactive means score below 0.9;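 further: cells read one day after compound addition; hits may be either gain or loss of signal compared with DMSO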); conditions: primary human HUVEC with PBMC
# Method in brief: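 Compounds were added to a human vascular co-culture of umbilical vein endothelium and PBMC. After 24 h, parallel cultures were fixed with 10% TCA, stained with 0.1% sulforhodamine B and read at 560 nm. Gain or loss of signal was fitted relative to DMSO.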
# [3] = target: human CYP1A1, CYP1A1 (gene 1543) (UniProt P04798); test: NVS_ADME_hCYP1A1: NovaScreen (NVS) CYP450-related Enzyme Activity (ADME) Assay for human CYP1A1 (AID 2283100)
# Sequence of human CYP1A1, CYP1A1 (gene 1543) (P04798 whole entry, looked up): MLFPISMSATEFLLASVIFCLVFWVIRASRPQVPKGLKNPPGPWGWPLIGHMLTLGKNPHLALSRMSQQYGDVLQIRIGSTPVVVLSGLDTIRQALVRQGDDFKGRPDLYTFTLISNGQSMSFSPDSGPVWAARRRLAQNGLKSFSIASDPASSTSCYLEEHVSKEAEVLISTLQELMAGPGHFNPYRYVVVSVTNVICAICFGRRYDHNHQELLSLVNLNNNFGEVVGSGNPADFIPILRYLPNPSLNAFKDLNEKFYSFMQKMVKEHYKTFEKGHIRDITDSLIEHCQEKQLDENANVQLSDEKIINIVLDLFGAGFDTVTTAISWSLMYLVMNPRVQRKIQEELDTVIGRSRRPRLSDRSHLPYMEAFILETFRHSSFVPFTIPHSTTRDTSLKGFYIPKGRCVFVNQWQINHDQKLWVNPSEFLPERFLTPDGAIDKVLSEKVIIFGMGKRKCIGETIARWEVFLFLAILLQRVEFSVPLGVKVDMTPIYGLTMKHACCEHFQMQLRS
# Method in brief: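 Read-out: fluorescence intensity from enzymatic turnover of substrate by recombinant CYP1A1, loss of signal indicating inhibition. Incubation 1 h post-dose. Primary single-point 10 uM in duplicate; actives rerun singly with top concentration 20 uM.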
# [4] = target: human CYP2B6, CYP2B6 (gene 1555) (UniProt P20813); test: NVS_ADME_hCYP2B6: NovaScreen (NVS) CYP450-related Enzyme Activity (ADME) Assay for human CYP2B6 (AID 2283101)
# Sequence of human CYP2B6, CYP2B6 (gene 1555) (P20813 whole entry, looked up): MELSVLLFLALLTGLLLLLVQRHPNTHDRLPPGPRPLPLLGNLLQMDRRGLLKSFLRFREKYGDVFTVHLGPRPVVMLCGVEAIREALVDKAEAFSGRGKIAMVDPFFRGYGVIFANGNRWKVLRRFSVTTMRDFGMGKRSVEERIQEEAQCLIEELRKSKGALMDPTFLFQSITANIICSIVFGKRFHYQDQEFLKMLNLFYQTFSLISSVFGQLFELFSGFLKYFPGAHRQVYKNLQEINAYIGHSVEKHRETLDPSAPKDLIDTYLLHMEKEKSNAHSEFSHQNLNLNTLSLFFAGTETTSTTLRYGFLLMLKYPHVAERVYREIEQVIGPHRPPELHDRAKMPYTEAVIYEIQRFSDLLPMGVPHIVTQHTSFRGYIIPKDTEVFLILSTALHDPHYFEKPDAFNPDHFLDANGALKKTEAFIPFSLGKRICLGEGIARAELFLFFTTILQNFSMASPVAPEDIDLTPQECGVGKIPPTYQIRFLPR
# Method in brief: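 Recombinant human CYP2B6 with fluorogenic substrate, read by fluorescence intensity 1 h after dosing. Primary screen in duplicate at 10 uM, actives followed in concentration series; signal loss relative to acetonitrile control.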
# [5] = target: human CYP1A2, CYP1A2 (gene 1544) (UniProt P05177); test: NVS_ADME_hCYP1A2: NovaScreen (NVS) CYP450-related Enzyme Activity (ADME) Assay for human CYP1A2 (AID 2283102);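 on AC50: potency for inhibition since loss of fluorescence marks reduced CYP1A2 activity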
# Sequence of human CYP1A2, CYP1A2 (gene 1544) (P05177 whole entry, looked up): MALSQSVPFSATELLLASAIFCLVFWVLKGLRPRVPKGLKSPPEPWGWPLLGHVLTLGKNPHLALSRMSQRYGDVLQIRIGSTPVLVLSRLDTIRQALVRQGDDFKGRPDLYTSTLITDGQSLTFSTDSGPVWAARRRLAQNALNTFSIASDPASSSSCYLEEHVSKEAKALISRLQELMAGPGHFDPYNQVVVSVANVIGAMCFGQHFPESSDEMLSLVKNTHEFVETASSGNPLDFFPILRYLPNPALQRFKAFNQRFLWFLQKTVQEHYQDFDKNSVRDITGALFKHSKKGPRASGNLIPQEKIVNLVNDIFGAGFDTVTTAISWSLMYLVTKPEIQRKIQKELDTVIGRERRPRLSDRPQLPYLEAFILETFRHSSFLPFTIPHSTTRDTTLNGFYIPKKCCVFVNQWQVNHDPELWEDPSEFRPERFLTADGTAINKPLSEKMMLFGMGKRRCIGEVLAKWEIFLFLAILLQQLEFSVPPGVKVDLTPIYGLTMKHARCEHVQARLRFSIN
# Method in brief: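 Fluorescence-intensity enzyme activity read-out, taken 0.5 h post-dosing, using insect-cell-derived recombinant CYP1A2 and specific fluorescent substrate. Acetonitrile served as negative control/baseline. Single-concentration duplicate screen at 10 uM, then concentration-response follow-up.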
# [6] = target: human CYP2C9, CYP2C9 (gene 1559) (UniProt P11712); test: NVS_ADME_hCYP2C9: NovaScreen (NVS) CYP450-related Enzyme Activity (ADME) Assay for human CYP2C9 (AID 2283108)
# Sequence of human CYP2C9, CYP2C9 (gene 1559) (P11712 whole entry, looked up): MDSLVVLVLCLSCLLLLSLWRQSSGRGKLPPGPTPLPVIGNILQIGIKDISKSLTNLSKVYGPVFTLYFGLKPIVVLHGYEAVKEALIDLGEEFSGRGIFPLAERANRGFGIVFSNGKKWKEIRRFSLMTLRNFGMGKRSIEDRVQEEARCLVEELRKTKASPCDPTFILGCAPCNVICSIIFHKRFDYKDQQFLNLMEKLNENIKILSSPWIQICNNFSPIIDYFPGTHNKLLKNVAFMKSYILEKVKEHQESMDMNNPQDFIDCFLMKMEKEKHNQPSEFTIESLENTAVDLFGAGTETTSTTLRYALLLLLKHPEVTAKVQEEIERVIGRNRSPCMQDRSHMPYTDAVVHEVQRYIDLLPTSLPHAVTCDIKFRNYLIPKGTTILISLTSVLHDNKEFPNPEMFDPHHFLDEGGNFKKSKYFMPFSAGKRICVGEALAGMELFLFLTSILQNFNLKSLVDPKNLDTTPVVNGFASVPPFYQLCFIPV
# Method in brief: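 Recombinant human CYP2C9 expressed in SF9 cells, fluorogenic substrate, fluorescence read 0.75 h after dosing. Chemicals first run in duplicate at 10 uM, with actives followed in concentration series; loss of signal versus acetonitrile baseline.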
# [7] = target: Cytochrome P450 2C19 (Homo sapiens) (UniProt P33261); test: NVS_ADME_hCYP2C19: NovaScreen (NVS) CYP450-related Enzyme Activity (ADME) Assay for human CYP2C19 (AID 2283113);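 further: potency for inhibition seen as loss of fluorescent signal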
# Method in brief: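 Recombinant insect-cell-expressed enzyme, fluorescent substrate, 1 h after chemical addition, fluorescence intensity. Baseline = acetonitrile vehicle; activity scored as signal loss. Primary HTS single concentration 10 uM, duplicate; actives retested in concentration series.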
# [8] = target: human CYP2D6, CYP2D6 (gene 1565) (UniProt P10635); test: NVS_ADME_hCYP2D6: NovaScreen (NVS) CYP450-related Enzyme Activity (ADME) Assay for human CYP2D6 (AID 2283107)
# Sequence of human CYP2D6, CYP2D6 (gene 1565) (P10635 whole entry, looked up): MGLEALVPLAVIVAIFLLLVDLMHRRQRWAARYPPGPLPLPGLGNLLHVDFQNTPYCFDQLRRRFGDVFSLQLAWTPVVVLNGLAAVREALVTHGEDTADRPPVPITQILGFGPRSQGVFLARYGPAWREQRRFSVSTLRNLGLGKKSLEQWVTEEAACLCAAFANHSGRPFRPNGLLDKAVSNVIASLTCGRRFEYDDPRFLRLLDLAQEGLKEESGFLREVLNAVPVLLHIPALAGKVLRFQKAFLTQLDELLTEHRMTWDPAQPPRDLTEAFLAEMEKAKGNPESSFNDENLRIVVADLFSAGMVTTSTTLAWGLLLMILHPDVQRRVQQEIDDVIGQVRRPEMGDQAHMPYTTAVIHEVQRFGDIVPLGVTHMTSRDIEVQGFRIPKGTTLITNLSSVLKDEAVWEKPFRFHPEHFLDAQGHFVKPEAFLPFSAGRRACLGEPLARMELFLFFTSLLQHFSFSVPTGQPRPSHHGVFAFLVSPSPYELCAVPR
# Method in brief: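 Fluorescence intensity read 1 h post-dosing; insect-cell-expressed recombinant protein with fluorogenic substrate, no cells. Activity is scored as signal loss relative to acetonitrile baseline, first at a single 10 uM concentration in duplicate, then as concentration series for confirmed actives.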
# [9] = target: human Casein Kinase 1-delta (CK1D), CSNK1D (gene 1453) (UniProt P48730); test: NVS_ENZ_hCK1D: NovaScreen (NVS) Enzymatic Assay for human Casein Kinase 1-delta (CK1D) (AID 2283148)
# Sequence of human Casein Kinase 1-delta (CK1D), CSNK1D (gene 1453) (P48730 whole entry, looked up): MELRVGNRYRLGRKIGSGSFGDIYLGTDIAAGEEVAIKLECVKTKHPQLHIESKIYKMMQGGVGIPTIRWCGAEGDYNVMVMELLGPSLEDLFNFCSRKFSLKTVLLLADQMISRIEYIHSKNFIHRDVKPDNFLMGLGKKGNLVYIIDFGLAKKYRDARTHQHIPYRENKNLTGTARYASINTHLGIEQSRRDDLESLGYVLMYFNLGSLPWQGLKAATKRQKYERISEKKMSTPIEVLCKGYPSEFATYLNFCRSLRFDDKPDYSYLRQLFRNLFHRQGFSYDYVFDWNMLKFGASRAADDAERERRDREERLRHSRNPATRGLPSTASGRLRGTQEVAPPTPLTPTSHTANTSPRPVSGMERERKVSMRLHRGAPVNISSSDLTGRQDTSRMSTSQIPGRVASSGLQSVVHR
# Method in brief: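 Recombinant human CK1-delta, cell-free; fluorescent substrate with electrophoretic mobility-shift separation of product, read 1 h after dosing. Single 25 uM duplicate screen, then concentration-response up to 50 uM; loss of signal vs DMSO.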
# [10] = target: human Caspase 8 (CASP8), CASP8 (gene 841) (UniProt Q14790); test: NVS_ENZ_hCASP8: NovaScreen (NVS) Enzymatic Assay for human Caspase 8 (CASP8) (AID 2283146)
# Sequence of human Caspase 8 (CASP8), CASP8 (gene 841) (Q14790 whole entry, looked up): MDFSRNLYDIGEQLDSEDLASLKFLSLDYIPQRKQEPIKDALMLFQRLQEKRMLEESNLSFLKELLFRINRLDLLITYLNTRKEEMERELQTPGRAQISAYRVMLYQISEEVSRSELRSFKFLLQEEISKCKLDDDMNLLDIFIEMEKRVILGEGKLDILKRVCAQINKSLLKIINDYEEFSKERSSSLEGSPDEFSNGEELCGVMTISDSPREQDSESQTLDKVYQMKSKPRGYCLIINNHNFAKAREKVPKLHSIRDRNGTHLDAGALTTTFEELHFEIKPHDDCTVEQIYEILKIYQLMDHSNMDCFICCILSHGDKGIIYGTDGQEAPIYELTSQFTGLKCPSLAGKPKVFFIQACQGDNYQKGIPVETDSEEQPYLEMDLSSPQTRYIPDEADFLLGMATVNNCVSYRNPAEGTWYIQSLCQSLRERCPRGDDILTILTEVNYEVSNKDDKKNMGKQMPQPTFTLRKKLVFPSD
# Method in brief: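 The primary screen tested compounds in duplicate at a single 25 uM concentration, with actives followed up in concentration series. Activity of recombinant (E. coli) protease was measured by fluorescence 1 h post-dose, as signal loss against DMSO.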
# [11] = target: human AKT serine/threonine Kinase 1 (AKT1), AKT1 (gene 207) (UniProt P31749); test: NVS_ENZ_hAKT1: NovaScreen (NVS) Enzymatic Assay for human AKT serine/threonine Kinase 1 (AKT1) (AID 2283138)
# Method in brief: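 Fluorescence and mobility-shift readout of kinase activity, taken 1 h post-dosing in a cell-free format with recombinant protein. Primary screen at 25 uM in duplicate; hits (e.g. 30% inhibition) retested in concentration series topping at 50 uM.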
# [12] = target: human AKT serine/threonine Kinase 2 (AKT2), AKT2 (gene 208) (UniProt P31751); test: NVS_ENZ_hAKT2: NovaScreen (NVS) Enzymatic Assay for human AKT serine/threonine Kinase 2 (AKT2) (AID 2283141)
# Method in brief: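 Cell-free fluorescence/electrophoretic mobility shift readout of recombinant human AKT2 activity, 1 h after chemical dosing. Duplicate primary screen at 25 uM, then singleton concentration-response up to 50 uM; loss of signal versus DMSO baseline.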
# [13] = target: human Caspase 5 (CASP5), CASP5 (gene 838) (UniProt P51878); test: NVS_ENZ_hCASP5: NovaScreen (NVS) Enzymatic Assay for human Caspase 5 (CASP5) (AID 2283137)
# Method in brief: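 Fluorescent substrate readout of CASP5 activity (loss-of-signal), measured 2 h post-dose. Protein expressed in E. coli. Primary screen duplicate at 25 uM; actives meeting threshold (e.g., 30% inhibition) rerun singleton, max 50 uM.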
# [14] = target: human Beta-secretase (BACE), BACE1 (gene 23621) (UniProt P56817); test: NVS_ENZ_hBACE: NovaScreen (NVS) Enzymatic Assay for human Beta-secretase (BACE) (AID 2283140);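 further: hits are inhibitors that reduce fluorescent substrate signal versus DMSO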
# Sequence of human Beta-secretase (BACE), BACE1 (gene 23621) (P56817 whole entry, looked up): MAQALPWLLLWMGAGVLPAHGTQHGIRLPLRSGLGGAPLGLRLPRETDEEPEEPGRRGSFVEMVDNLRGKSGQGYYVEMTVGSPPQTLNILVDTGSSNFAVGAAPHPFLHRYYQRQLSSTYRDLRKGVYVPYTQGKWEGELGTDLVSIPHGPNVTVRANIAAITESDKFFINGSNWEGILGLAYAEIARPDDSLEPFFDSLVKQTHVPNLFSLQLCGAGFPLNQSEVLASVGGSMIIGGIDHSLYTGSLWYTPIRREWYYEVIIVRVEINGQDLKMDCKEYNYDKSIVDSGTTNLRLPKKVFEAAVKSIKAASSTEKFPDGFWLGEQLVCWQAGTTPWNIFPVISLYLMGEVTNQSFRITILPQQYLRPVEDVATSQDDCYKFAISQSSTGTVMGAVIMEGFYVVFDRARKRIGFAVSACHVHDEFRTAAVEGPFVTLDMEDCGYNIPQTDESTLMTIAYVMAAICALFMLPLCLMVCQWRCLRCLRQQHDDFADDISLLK
# Method in brief: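 SF9-expressed enzyme, cell-free; fluorescent substrate readout after 1 h. Screened at 25 uM single concentration, duplicate; hits retested in concentration series. Activity relative to DMSO baseline, loss-of-signal.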
# [15] = target: human Caspase 4 (CASP4), CASP4 (gene 837) (UniProt P49662); test: NVS_ENZ_hCASP4: NovaScreen (NVS) Enzymatic Assay for human Caspase 4 (CASP4) (AID 2283143)
# Sequence of human Caspase 4 (CASP4), CASP4 (gene 837) (P49662 whole entry, looked up): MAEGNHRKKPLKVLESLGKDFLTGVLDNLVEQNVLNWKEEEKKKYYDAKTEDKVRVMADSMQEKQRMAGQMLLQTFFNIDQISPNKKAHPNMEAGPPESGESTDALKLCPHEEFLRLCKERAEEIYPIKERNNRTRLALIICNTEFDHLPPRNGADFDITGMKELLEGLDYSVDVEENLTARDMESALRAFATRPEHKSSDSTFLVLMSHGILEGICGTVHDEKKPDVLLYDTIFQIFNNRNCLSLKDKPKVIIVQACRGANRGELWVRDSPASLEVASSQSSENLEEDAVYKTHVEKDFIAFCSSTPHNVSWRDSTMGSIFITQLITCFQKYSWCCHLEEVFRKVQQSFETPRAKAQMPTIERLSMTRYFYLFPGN
# Method in brief: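 Compounds were first tested in duplicate at 25 uM, and hits were titrated singly to a 50 uM maximum. Recombinant protease from E. coli was read by fluorescence 2 h post-dose, and activity loss was fitted against the DMSO baseline.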
# CDK2 (gene 1017) = CDK2 (gene 1017) (UniProt P24941); test: NVS_ENZ_hCDK2: NovaScreen (NVS) Enzymatic Assay for human Cyclin-Cependent Kinase 2 (CDK2) (AID 2283144)
# Method in brief: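 Compounds screened in duplicate at 25 uM, then in singleton concentration-response to a maximum of 50 uM, against recombinant CDK2; kinase activity read 1 hr after dosing by fluorescence with mobility-shift separation of substrate and product.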
# [16] = target: Cytochrome P450 3A4 (Homo sapiens) (UniProt P08684); test: NVS_ADME_hCYP3A4: NovaScreen (NVS) CYP450-related Enzyme Activity (ADME) Assay for human CYP3A4 (AID 2283110)
# Sequence of Cytochrome P450 3A4 (Homo sapiens) (P08684 whole entry, looked up): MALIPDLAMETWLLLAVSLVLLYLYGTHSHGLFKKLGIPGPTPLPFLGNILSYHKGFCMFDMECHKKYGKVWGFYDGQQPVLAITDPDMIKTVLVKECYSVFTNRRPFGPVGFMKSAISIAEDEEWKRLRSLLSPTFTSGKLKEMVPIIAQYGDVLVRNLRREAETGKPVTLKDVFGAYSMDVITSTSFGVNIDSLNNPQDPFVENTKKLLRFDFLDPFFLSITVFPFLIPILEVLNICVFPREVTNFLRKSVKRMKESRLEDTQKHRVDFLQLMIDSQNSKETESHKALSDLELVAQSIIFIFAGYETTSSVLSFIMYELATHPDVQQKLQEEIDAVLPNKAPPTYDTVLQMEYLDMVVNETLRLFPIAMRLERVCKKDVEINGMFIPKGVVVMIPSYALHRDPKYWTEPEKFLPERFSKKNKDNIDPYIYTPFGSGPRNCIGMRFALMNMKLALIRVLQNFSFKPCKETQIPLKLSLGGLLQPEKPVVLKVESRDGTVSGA
# Method in brief: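 Recombinant CYP3A4 from insect cells, fluorescence enzyme read-out, 0.33 h after chemical addition. Acetonitrile = negative control/baseline. Primary HTS: 10 uM in duplicate; actives re-tested in concentration series.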
# [17] = target: human CYP19A1, CYP19A1 (gene 1588) (UniProt P11511); test: NVS_ADME_hCYP19A1: NovaScreen (NVS) CYP450-related Enzyme Activity (ADME) Assay for human CYP19A1 (AID 2283098);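 further: potency for inhibitors seen as loss of fluorescent enzyme signal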
# Method in brief: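 Fluorescence intensity read-out; activity taken as signal loss relative to acetonitrile vehicle. Extracted enzyme, specific substrate, no cells, 0.5 h exposure. Duplicate single-point screen at 10 uM, then concentration–response follow-up for actives.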
smiles,measurement,setting,value
COC(=O)CC(=O)OC,outcome,[1],inactive
same,outcome,[2],inactive
CC(C)(O)c1coc(S(=O)(=O)NC(=O)Nc2c3c(cc4c2CCC4)CCC3)c1,outcome,[1],inactive
same,outcome,[2],inactive
same,outcome,[3],inactive
same,AC50,[4],6.39 µM (active)
same,AC50,[5],16 µM (active)
same,AC50,[6],13.4 µM (active)
same,AC50,[7],10 µM (active)
Cc1[nH]cnc1C[C@H]1CCc2c(C)c3ccccc3n2C1=O,AC50,[1],31 µM (active)
same,AC50,[2],26.8 µM (active)
same,AC50,[3],3.83 µM (active)
same,AC50,[4],4.01 µM (active)
same,AC50,[5],1.78 µM (active)
same,AC50,[8],3.98 µM (active)
same,AC50,[6],1.77 µM (active)
same,AC50,[7],0.636 µM (active)
same,AC50,[9],13.9 µM (active)
Cn1c(=O)c2c(ncn2C)n(C)c1=O,outcome,[1],inactive
same,outcome,[2],inactive
same,outcome,[9],inactive
O=C(NS(=O)(=O)/C=C/c1ccccc1)c1ccc(F)cc1Cl,AC50,[1],8.5 µM (active)
same,outcome,[2],inactive
same,AC50,[6],6.85 µM (active)
Cc1ccc(C)c(O)c1,outcome,[1],inactive
same,outcome,[2],inactive
same,outcome,[10],inactive
Cn1cnc([N+](=O)[O-])c1Sc1ncnc2nc[nH]c12,AC50,[1],17.3 µM (active) and 7.53 µM (active) and 7.26 µM (active)
same,outcome,[2],inactive
same,outcome,[11],inactive
same,outcome,[12],inactive
CCNc1ccccc1,outcome,[1],inactive
same,outcome,[2],inactive
same,outcome,[10],inactive
On1ccccc1=S,AC50,[1],6.94 µM (active)
same,outcome,[2],inactive
same,AC50,[7],5.15 µM (active)
CCOc1cccc(-n2cc(C(=O)N3CCN(c4cc(C(=O)O)c5ccccc5c4)CC3)nc2-c2ccc(C)cc2)c1,AC50,[1],24.6 µM (active)
same,AC50,[2],14.1 µM (active)
same,AC50,[13],18.3 µM (active)
same,AC50,[14],10.5 µM (active)
same,outcome,[15],inactive
C=CCCCCCCCCC(=O)O,outcome,[1],inactive
same,outcome,[2],inactive
same,outcome,CDK2 (gene 1017),inactive
Cn1c(=O)cc(Oc2ccc(F)cc2F)c2cnc(NCC(C)(C)O)nc21,outcome,[1],inactive
same,outcome,[2],inactive
same,outcome,[16],inactive
same,AC50,[9],0.0119 µM (active)
CCN(C(=O)c1cc(C)cc(OC[C@H](C)Nc2ccncc2)c1)C(C)C,outcome,[1],inactive
same,outcome,[2],inactive
same,AC50,[6],4.5 µM (active)
same,AC50,[16],2.87 µM (active)
NC(=O)NO,outcome,[1],inactive
same,outcome,[2],inactive
same,AC50,[11],16.5 µM (active)
CNS(=O)(=O)c1cc(C(=O)N2CCC(CCN3C4CCC3CC(n3c(C)nc5ccccc53)C4)(c3cccc(F)c3)CC2)c(Cl)cc1F (stereo not given),AC50,[1],10.4 µM (active)
same,AC50,[2],16.7 µM (active)
same,AC50,[6],6.52 µM (active)
same,AC50,[16],4.08 µM (active)
same,AC50,[7],6.01 µM (active)
same,outcome,[15],inactive
CCCCCCc1ccc(O)cc1O,AC50,[1],31 µM (active)
same,AC50,[17],4.09 µM (active)
same,AC50,[4],4.64 µM (active)
same,outcome,[5],inactive
same,AC50,[8],8.17 µM (active)
same,AC50,[6],10 µM (active)
same,AC50,[7],4.91 µM (active)
same,outcome,[14],inactive
